Compound activity: PubChem, Broad Institute
Only a selection was taken, and hits are over-represented in it overall.
BL2 CD40 inh: CD40 pathway inhibition in BL2 cells. BL2 NF-kB luciferase reporter, CD40L-induced, 4 h. inhibition, % at 10 µM. hit rate 0.94% among 83,000. AID 1053188;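 active means mean inhibition of at least 50% with a set share of replicates also reaching that level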
Hits are given with their value; ! = not confirmed by another sample; [ ] = dose if it differs, or a comment.

How did COc1ccc2c3c([nH]c2c1)[C@@H](CO)NCC31CCN(Cc2ccc(F)cc2)CC1 do in these assays?
BL2 CD40 inh: inactive

How did Cc1ccc(S(=O)(=O)NCC[C@H]2CC[C@@H](NC(=O)c3cccnc3)[C@@H](CO)O2)cc1 do in these assays?
BL2 CD40 inh: inactive

What do the screens show for `O=C(c1ccccc1)N1CC[C@@H]2[C@H]1c1cc(C#Cc3cccnc3)ccc1N[C@@H]2CO`?
BL2 CD40 inh: inactive

How did O=C(Nc1ccccc1Cl)N1[C@@H]2CNC[C@H]1C2c1ccc(/C=C/c2ccccc2)cc1 (some centres undefined) do in these assays?
BL2 CD40 inh: 58!

What do the screens show for `C/C=C/c1ccc([C@H]2[C@@H](CNS(C)(=O)=O)N(CC3CCCC3)[C@H]2CO)cc1`?
BL2 CD40 inh: inactive

Results for CCCNC(=O)C[C@H]1CC[C@@H]2[C@H](COc3ccc(NC(=O)CC)cc3C(=O)N2C)O1 ?
BL2 CD40 inh: inactive

Results for N#CC1(NC(=O)COC(=O)c2cc([N+](=O)[O-])ccc2N2CCCC2)CCCCC1 ?
BL2 CD40 inh: 44

How did Cc1nnc(N2CCOCC2)c2nn(-c3ccccc3)c(C)c12 do in these assays?
BL2 CD40 inh: inactive

Results for CN(C)C(=O)C[C@H]1CC[C@H]2[C@H](COc3ccc(NC(=O)C4CCCC4)cc3C(=O)N2C)O1 ?
BL2 CD40 inh: inactive

How did C[C@@H]1C[C@H]2[C@@H]3CCC4=CC(=O)C=C[C@]4(C)[C@@]3(F)[C@@H](O)C[C@]2(C)[C@@]1(O)C(=O)COP(=O)(O)O do in these assays?
BL2 CD40 inh: 51

What do the screens show for `O=C(CC(F)(F)F)N1C[C@@H]2[C@H](c3ccccc31)[C@H](CO)N2C(=O)CN1CCOCC1`?
BL2 CD40 inh: inactive

What do the screens show for `COc1ccc(-c2onc(C)c2-c2ccc(C(=O)OC(C)C)o2)c(O)c1`?
BL2 CD40 inh: 34

What do the screens show for `CCCNC(=O)C[C@H]1CC[C@@H]2[C@H](COC[C@@H](O)CN2Cc2ccncc2)O1`?
BL2 CD40 inh: inactive

Results for CCCSc1nc(C)c2cc(C)cc(C)c2n1 ?
BL2 CD40 inh: inactive

What do the screens show for `O=C(NC[C@@H]1[C@H](c2ccccc2)[C@@H](CO)N1C(=O)Cc1ccncc1)C1CCC1`?
BL2 CD40 inh: inactive

How did COc1ccc2c(c1)CCc1c(C(=O)NCc3ccc(F)cc3)noc1-2 do in these assays?
BL2 CD40 inh: inactive

What do the screens show for `CC(=O)N(C)C[C@@H]1Oc2ccccc2C(=O)N(C)C[C@H]1C`?
BL2 CD40 inh: inactive

How did N#C[C@@H]1[C@@H](c2ccc(C#CC3CCCC3)cc2)[C@H](CO)N1C(=O)Nc1ccc(F)cc1 do in these assays?
BL2 CD40 inh: inactive

How did C[C@H]1CN([C@@H](C)CO)S(=O)(=O)c2ccc(C#CC3CC3)cc2O[C@@H]1CN(C)C(=O)CN(C)C do in these assays?
BL2 CD40 inh: inactive

How did Cc1nc(-c2ccc(F)cc2)c(CC(=O)N(C)CC(=O)Nc2ccccc2C(F)(F)F)s1 do in these assays?
BL2 CD40 inh: inactive

What do the screens show for `CN(C)C(=O)c1cccc(-c2ccc([C@@H]3[C@H](CO)N4C(=O)CN(C(=O)C5CCC5)C[C@@H]34)cc2)c1`?
BL2 CD40 inh: inactive

Results for Cc1ccc2c(=O)c3ccccc3n(CCCN)c2c1C ?
BL2 CD40 inh: 79[25 µM]

What do the screens show for `Cc1cc(NC(c2cccnc2)c2ccc3cccnc3c2O)no1` (centres undefined)?
BL2 CD40 inh: inactive

What do the screens show for `Cc1nn2c(NCc3cccnc3)c3c(nc2c1-c1ccccc1)CCC3`?
BL2 CD40 inh: inactive

How did Cc1cccc(S(=O)(=O)N2[C@@H]3CNC[C@H]2C3c2ccc(-c3cncnc3)cc2)c1 (some centres undefined) do in these assays?
BL2 CD40 inh: inactive

What do the screens show for `COc1ccc(C(=O)Nc2ccc(N3CCOCC3)cc2)cc1S(=O)(=O)N1CCOCC1`?
BL2 CD40 inh: 17

How did O=C(Nc1ccc(Cl)c(Cl)c1)N[C@@H]1CC[C@H](CCn2cc(C3CCCC3)nn2)O[C@@H]1CO do in these assays?
BL2 CD40 inh: inactive

What do the screens show for `COC(=O)c1ccc(CSc2nnnn2C)o1`?
BL2 CD40 inh: inactive

What do the screens show for `CCOC(=O)N=S(N)(=O)c1ccccc1` (centres undefined)?
BL2 CD40 inh: inactive

How did N#C[C@@H]1[C@H](c2ccccc2C2=CCCCC2)[C@H](CO)N1S(=O)(=O)c1cccc(F)c1 do in these assays?
BL2 CD40 inh: inactive

What do the screens show for `O=C(NCc1ccccn1)c1cc(-c2ccccc2)on1`?
BL2 CD40 inh: inactive

How did C[C@@H]1CN([C@H](C)CO)C(=O)c2cc(NS(=O)(=O)c3ccc(F)cc3)ccc2O[C@H]1CN(C)Cc1ccc(C(F)(F)F)cc1 do in these assays?
BL2 CD40 inh: inactive

What do the screens show for `N#C[C@@H]1[C@H](c2ccc(C#Cc3ccccc3F)cc2)[C@H](CO)N1C(=O)c1cccnc1`?
BL2 CD40 inh: inactive

What do the screens show for `COc1ccc(C(=O)C23CC4CC(C2)CC(C(=O)c2ccc(OC)cc2)(C4)C3)cc1`?
BL2 CD40 inh: inactive

Results for CC(C)c1cccc(NC(=O)C[C@H]2CC[C@H]3[C@@H](COc4ccc(NS(=O)(=O)c5ccccc5Cl)cc4C(=O)N3C)O2)c1 ?
BL2 CD40 inh: inactive

How did O=C(c1ccccc1F)N1C[C@H]2[C@@H](c3ccccc31)[C@@H](CO)N2C(=O)c1ccccc1 do in these assays?
BL2 CD40 inh: inactive

What do the screens show for `O=C(C[C@H]1CC[C@H]2[C@@H](COC[C@@H](O)CN2S(=O)(=O)c2cccc(Cl)c2)O1)NC1Cc2ccccc2C1`?
BL2 CD40 inh: inactive

Results for O=C(C1CCCCC1)N1C[C@@H]2[C@H](c3ccccc31)[C@@H](CO)N2Cc1ccccc1Cl ?
BL2 CD40 inh: inactive

What do the screens show for `Cc1cccnc1NCc1ccc(O)c2ncccc12`?
BL2 CD40 inh: 58.7

Results for C[C@@H]1CN([C@@H](C)CO)C(=O)c2cc(NC(=O)Nc3ccc4c(c3)OCO4)ccc2O[C@@H](C)CCCCO[C@@H]1CN(C)C(=O)Nc1ccccc1 ?
BL2 CD40 inh: inactive

How did O=C(C1CCOCC1)N1CC(=O)N2[C@@H](CO)[C@H](c3ccc(/C=C/c4ccccc4)cc3)[C@@H]2C1 do in these assays?
BL2 CD40 inh: inactive

What do the screens show for `O=S(=O)(CC(CN1CCCC1)N1CCCC1)c1ccc2ccccc2c1` (centres undefined)?
BL2 CD40 inh: 51.7

Results for COc1ccc(OCCOCCN2CCOCC2)cc1 ?
BL2 CD40 inh: inactive

How did O=S(=O)(c1ccccc1)N1CC[C@@H]2[C@H]1c1cc(C#CC3CCCCC3)ccc1N[C@@H]2CO do in these assays?
BL2 CD40 inh: inactive

Results for COc1ccccc1N1CCN(c2ccc(S(=O)(=O)N3CCN(C)CC3)cn2)CC1 ?
BL2 CD40 inh: inactive

How did CO[C@@H]1CN(C)C(=O)c2cc(NC(=O)Nc3ccccc3Cl)ccc2OC[C@@H](C)N(S(=O)(=O)CC(F)(F)F)C[C@H]1C do in these assays?
BL2 CD40 inh: inactive

What do the screens show for `CO[C@H]1CN(C)C(=O)c2cc(NC(=O)c3cc(C)on3)ccc2OC[C@H](C)N(C(=O)C2CC2)C[C@H]1C`?
BL2 CD40 inh: inactive

How did N#C[C@H]1[C@@H](c2ccccc2C2=CCCCC2)[C@@H](CO)N1C(=O)c1cccc(F)c1 do in these assays?
BL2 CD40 inh: inactive

How did c1ccc(-c2noc(-c3ccc4c(c3)OCO4)n2)nc1 do in these assays?
BL2 CD40 inh: 75

Results for C[C@H]1CN([C@@H](C)CO)C(=O)CCCn2cc(nn2)CO[C@H]1CN(C)C(=O)Nc1cccc2ccccc12 ?
BL2 CD40 inh: inactive

How did O=C(c1cc(-c2ccc(O)cc2)on1)N1CCCCCC1 do in these assays?
BL2 CD40 inh: inactive

What do the screens show for `COC(=O)c1ccccc1NC1=C/C(=N\S(=O)(=O)c2cccs2)c2ccccc2C1=O`?
BL2 CD40 inh: 33.2
